# Values joined by “and” are separate entries in the source; they are usually repeats but may differ in a detail not shown here. Identical values can stand only once. About 79,000 compounds went through this panel and 15% of them were active in at least one assay; those are over-represented in the sample as a whole. The source holds several records for some structures; these can differ, active in one and inactive in another. Active and inactive are the calls of the source. Cut-off read from the data, not from the text of the source: active = growth inhibition above about 70%; inactive = the rest.
# Assay: NCI Yeast Anticancer Drug Screen. Data for the rad14 strain (AID 159);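 note: 0% = growth of vehicle-treated control cultures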
# Details: S. cerevisiae rad14 strain growth inhibition; at 1.2 µM; stronger effect = higher value
# Method in brief: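 Test compounds were applied to a repair-deficient yeast strain. Its growth was then compared with that of cultures given vehicle alone, and inhibition was expressed relative to those controls.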
row,SMILES,growth inhibition
1,C=C[C@H]1CN2CC[C@H]1C[C@@H]2[C@@H](O)c1ccnc2ccccc12,-3% (inactive)
2,O=c1c2ccccc2[se]n1-c1cccnc1,-28% (inactive)
3,OC1(c2ccccc2)CC2CCC(C1)N2CCCC(O)(c1ccccc1)c1ccccc1 (stereo not drawn),4% (inactive)
4,COC(=O)C(F)C(Br)C(=O)OC (stereo not drawn),5% (inactive)
5,CCCCCCCCCC[Se]C#N,-1% (inactive)
6,Nc1nc(N)c(-c2ccc(Cl)c(Cl)c2)c(CP(Cl)(Cl)(Cl)Br)n1,6% (inactive)
7,CC1CC(C)CC(C)C(O)/C(C#N)=C/C=C/CC(C2CCCC2C(=O)O)OC(=O)CC(O)C(C)C1 (stereo not drawn),98% (active)

# Same assay, conditions: S. cerevisiae rad14 strain growth inhibition; at 3.7 µM; stronger effect = higher value
row,SMILES,growth inhibition
1,C=C[C@H]1CN2CC[C@H]1C[C@@H]2[C@@H](O)c1ccnc2ccccc12,-9% (inactive)
2,O=c1c2ccccc2[se]n1-c1cccnc1,2% (inactive)
3,OC1(c2ccccc2)CC2CCC(C1)N2CCCC(O)(c1ccccc1)c1ccccc1 (stereo not drawn),5% (inactive)
4,COC(=O)C(F)C(Br)C(=O)OC (stereo not drawn),67% (inactive)
5,CCCCCCCCCC[Se]C#N,-2% (inactive)
6,Nc1nc(N)c(-c2ccc(Cl)c(Cl)c2)c(CP(Cl)(Cl)(Cl)Br)n1,8% (inactive)
7,CC1CC(C)CC(C)C(O)/C(C#N)=C/C=C/CC(C2CCCC2C(=O)O)OC(=O)CC(O)C(C)C1 (stereo not drawn),98% (active)

# Same assay, conditions: S. cerevisiae rad14 strain growth inhibition; at 11.0 µM; stronger effect = higher value
row,SMILES,growth inhibition
1,C=C[C@H]1CN2CC[C@H]1C[C@@H]2[C@@H](O)c1ccnc2ccccc12,-2% (inactive)
2,O=c1c2ccccc2[se]n1-c1cccnc1,38% (inactive)
3,OC1(c2ccccc2)CC2CCC(C1)N2CCCC(O)(c1ccccc1)c1ccccc1 (stereo not drawn),15% (inactive)
4,COC(=O)C(F)C(Br)C(=O)OC (stereo not drawn),93% (active)
5,CCCCCCCCCC[Se]C#N,4% (inactive)
6,Nc1nc(N)c(-c2ccc(Cl)c(Cl)c2)c(CP(Cl)(Cl)(Cl)Br)n1,27% (inactive)
7,CC1CC(C)CC(C)C(O)/C(C#N)=C/C=C/CC(C2CCCC2C(=O)O)OC(=O)CC(O)C(C)C1 (stereo not drawn),98% (active)

# Same assay, conditions: S. cerevisiae rad14 strain growth inhibition; at 33.0 µM; stronger effect = higher value
row,SMILES,growth inhibition
1,C=C[C@H]1CN2CC[C@H]1C[C@@H]2[C@@H](O)c1ccnc2ccccc12,0% (inactive)
2,O=c1c2ccccc2[se]n1-c1cccnc1,89% (active)
3,OC1(c2ccccc2)CC2CCC(C1)N2CCCC(O)(c1ccccc1)c1ccccc1 (stereo not drawn),53% (inactive)
4,COC(=O)C(F)C(Br)C(=O)OC (stereo not drawn),97% (active)
5,CCCCCCCCCC[Se]C#N,31% (inactive)
6,Nc1nc(N)c(-c2ccc(Cl)c(Cl)c2)c(CP(Cl)(Cl)(Cl)Br)n1,37% (inactive)
7,CC1CC(C)CC(C)C(O)/C(C#N)=C/C=C/CC(C2CCCC2C(=O)O)OC(=O)CC(O)C(C)C1 (stereo not drawn),99% (active)

# Same assay, conditions: S. cerevisiae rad14 strain growth inhibition; at 100.0 µM; stronger effect = higher value
row,SMILES,growth inhibition
1,C=C[C@H]1CN2CC[C@H]1C[C@@H]2[C@@H](O)c1ccnc2ccccc12,1% (inactive)
2,O=c1c2ccccc2[se]n1-c1cccnc1,84% (active)
3,OC1(c2ccccc2)CC2CCC(C1)N2CCCC(O)(c1ccccc1)c1ccccc1 (stereo not drawn),96% (active)
4,COC(=O)C(F)C(Br)C(=O)OC (stereo not drawn),96% (active)
5,CCCCCCCCCC[Se]C#N,99% (active)
6,Nc1nc(N)c(-c2ccc(Cl)c(Cl)c2)c(CP(Cl)(Cl)(Cl)Br)n1,54% (inactive)
7,CC1CC(C)CC(C)C(O)/C(C#N)=C/C=C/CC(C2CCCC2C(=O)O)OC(=O)CC(O)C(C)C1 (stereo not drawn),98% (active)

# Assay: NCI Yeast Anticancer Drug Screen. Data for the sgs1 mgt1 strain (AID 161);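 note: 0% = growth of cultures given vehicle only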
# Details: S. cerevisiae sgs1 mgt1 strain, at 5.0 µM (retest, dose inferred, filed as 0.5), stronger effect = higher value
# Method in brief: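 Genetically altered yeast, compound exposure, growth inhibition relative to vehicle.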
row,SMILES,growth inhibition
1,COC(COC(N)=O)C1=C(N2CC2)C(=O)C(C)=C(N2CC2)C1=O (stereo not drawn),50% (inactive)
2,Cc1nc(Cl)c(CBr)c(Cl)n1,43% (inactive)
3,C[n+]1[se]nc2cc(C(=O)c3ccccc3)ccc21 (tested in a mixture with another compound),98% (active)
4,O=C(O)c1ccccc1.[Ag],99% (active) and -5% (inactive)
5,CC(=O)[O-].O=C([CH-]C(=O)c1ccccc1)c1ccccc1.O=C([CH-]C(=O)c1ccccc1)c1ccccc1.[Sm+3],50% (inactive)
6,CC(C)(Br)C(=O)C(Br)Br,98% (active)
7,COC1(OC)C(Cl)=C(Cl)C(Cl)=C1Cl,-1% (inactive)
8,[C-]#[O+].[C-]#[O+].[Ir].[O-]c1ccc2ccccc2c1N=Nc1ccccc1,15% (inactive)
9,O=C(Nc1ccccc1)OC(C[N+](=O)[O-])C(Cl)(Cl)Cl (stereo not drawn),5% (inactive)
10,O=c1c2ccccc2[se]n1-c1cccnc1,58% (inactive)
11,[Pt].c1ccc(P(CCP(c2ccccc2)c2ccccc2)CCP(c2ccccc2)c2ccccc2)cc1,8% (inactive)
12,CC12CCC(C1)C(C)(C)C2OC(=O)c1ccccc1N (stereo not drawn),-5% (inactive)
13,CC(=O)[O][Hg][c]1cc2c(cc1O)Cc1cc([N+](=O)[O-])ccc1-2,99% (active)
14,OC1(c2ccccc2)CC2CCC(C1)N2CCCC(O)(c1ccccc1)c1ccccc1 (stereo not drawn),-2% (inactive)
15,ClC1=C(Cl)C(Cl)(Cl)SS1,100% (active)
16,COC(=O)C(F)C(Br)C(=O)OC (stereo not drawn),8% (inactive)
17,c1ccc2c(NCCCCCCNc3c4ccccc4nc4ccccc34)c3ccccc3nc2c1,54% (inactive)
18,c1ccc2c(NCCCCCCCCNc3c4ccccc4nc4ccccc34)c3ccccc3nc2c1,64% (inactive)
19,CN(Cc1ccccc1)CC(O)c1ccc(Cl)cc1 (stereo not drawn),2% (inactive)

row,SMILES,growth inhibition
1,Br[C](Br)(Br)[Hg][c]1ccccc1,100% (active)
2,Cc1cc(N=Nc2ccccc2C)ccc1N,-4% (inactive) and 31% (inactive)
3,C/C(=N\N=C(/[Se])N1CC2CCC(CC2)C1)c1ccccn1,53% (inactive)
4,CCCCCCCCCC[Se]C#N,46% (inactive)
5,CNCC(O)c1ccc(O)c(O)c1.[Pt].c1ccc([PH+](c2ccccc2)c2ccccc2)cc1.c1ccc([PH+](c2ccccc2)c2ccccc2)cc1,-2% (inactive)
6,CCN(CC)CC.CCOc1ccc(NC(=O)N=C=[N-])cc1.[CH-]1CCCCC1.[CH-]1CCCCC1.[CH-]1CCCCC1.[Cl-].[Sn+4],99% (active)
7,Cc1cc(N(C)C)c2ccccc2[n+]1CCCCCCCCCC[n+]1c(C)cc(N(C)C)c2ccccc21,95% (active)
8,CCC[CH2][Sn]1([CH2]CCC)[O]CC(CN2CCCC2)[O]1 (stereo not drawn),46% (inactive)
9,N#Cc1ccc([Se]c2ccccc2)cc1,-1% (inactive)
10,O=c1ssc(Cl)c1Cl,100% (active)
11,Nc1nc(N)c(-c2ccc(Cl)c(Cl)c2)c(CP(Cl)(Cl)(Cl)Br)n1,30% (inactive)
12,Cc1ccc(P(c2ccc(C)cc2)c2ccc(C)cc2)cc1,7% (inactive)
13,O=C(O)c1ccccc1[Se][Se]c1ccccc1C(=O)O,53% (inactive)
14,CC1CC(C)CC(C)C(O)/C(C#N)=C/C=C/CC(C2CCCC2C(=O)O)OC(=O)CC(O)C(C)C1 (stereo not drawn),15% (inactive)
15,CCC[CH2][Pb]([Cl])([CH2]CCC)[CH2]CCC,100% (active)
16,CNC(Cc1ccccc1)c1ccc(OC)c(OC)c1 (stereo not drawn),-31% (inactive)
17,CC1C(=O)OCC1(C)O (stereo not drawn),-4% (inactive)
18,O=C(Nc1ccccc1)c1cc([N+](=O)[O-])ccc1O,2% (inactive)
19,N=P(c1ccccc1)(c1ccccc1)c1ccccc1 (tested in a mixture with another compound),14% (inactive)
